Results: PubChem BioAssay (NCATS)
Values joined by “and” are separate entries in the source; they are usually repeats but may differ in a detail not shown here. Equal entries are not always repeated. Records with an inconclusive call do not appear. Active and inactive are the calls of the source. Unless noted, calls come from the whole dose curve; as a rule, active = well fitted curve in either direction with a large enough effect (not every such curve was filed as active); inconclusive = small, poorly fitted or top-dose-only effect, or another doubt; inactive = flat fitted curve, though single readings scatter.

Legend:
[1] = AP1 Signaling Pathway (AID 357); conditions: ME-180 AP-1-bla reporter, EGF-induced, beta-lactamase ratio, 5 h;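 note: ME-180 reporter cells stimulated with EGF at its EC50 level; % is set by controls: 0 for no effect and ±100 for the full control effect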
Method in brief: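 Titration-series screen for positive or negative modulators of EC50 EGF-induced signaling in ME-180 cells carrying an AP-1-driven beta-lactamase reporter. After 5 hours at 37 degrees Celsius, CCF4 460nm/530nm emission ratio gave %Activity; AC50 values derived.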

[2] = NFAT Signaling Pathway (AID 444); conditions: Jurkat NFAT-bla M1, carbachol, beta-lactamase ratio, 5 h; at 38 µM (top of the series) unless noted;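 note: carbachol stimulus at about its EC50 of 1 µM final; % is set by controls: 0 for no effect and ±100 for the full control effect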
Method in brief: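 Jurkat cells carrying an NFAT-driven β-lactamase reporter and co-transfected muscarinic M1 receptor were treated with compound plus carbachol (1 uM final, an EC50 level) for 5 h at 37 °C. CCF4 loading followed for 1 h at RT; 460/530 nm ratio gave %activity.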

[3] = Stat Signaling Pathway (AID 446); conditions: ME-180 (cervical carcinoma) SIE beta-lactamase reporter, IL-6 stimulated, 5 h;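 note: ME-180 cervical cancer cells given 40 pM IL-6 alongside compound; SIE-controlled beta-lactamase reporter measured as 460/530 nm FRET emission ratio; % is set by controls: 0 for no effect and ±100 for the full control effect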
Method in brief: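 Normalization used AC90 stimulation (300 pM IL-6) and AC90 inhibition (125 nM pan-JAK inhibitor at 40 pM IL-6). The underlying signal is SIE-driven beta-lactamase in ME-180 cells after 5 h IL-6 exposure with compound.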

[4] = biological target: Glucocorticoid receptor (Homo sapiens) (UniProt P04150); assay: GR-GFP Redistribution (AID 450;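 active = compounds whose dose series gives a full or clear partial fitted curve of increased nuclear translocation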; note: potency is the fitted concentration of half-maximal effect); conditions: U2OS GR-GFP nuclear translocation, laser cytometry, 2 h
[5] = biological target: Glucocorticoid receptor (Homo sapiens) (UniProt P04150); assay: GR-EFC Redistribution (AID 451; calls by dose curve; note: potency is the fitted concentration of half-maximal effect); conditions: CHO-K1 GR-EFC translocation, beta-gal luminescence, 2 h
Method in brief: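 CHO-K1 cells stably expressing nuclear-localized β-gal enzyme acceptor and GR fused C-terminally to the enzyme donor fragment; ligand-driven nuclear translocation restores β-gal by complementation. Compounds titrated up to 46 uM final, 2 h at 37 °C; luminescence read.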

[6] = biological target: Mitogen-activated protein kinase 10 (Mus musculus) (UniProt Q61831); assay: JNK3 AlphaScreen Assay (AID 530); conditions: JNK3 lysate, c-Jun phosphorylation; series mostly up to 57.1 µM;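 note: kinase came from lysate of stimulated human HepG2 cells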; note: potency is the fitted concentration of half-maximal effect;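 for activity change, negative = inhibition: signal reports phosphorylation of biotinylated GST-cJun 1-79 at Ser73 with 10 µM ATP; % is set by controls: 0 for no effect and ±100 for the full control effect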
Method in brief: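 Biotinylated GST-cJun(1-79) served as substrate for JNK3 in HepG2 lysates stimulated with IL-1beta and TNF-alpha. ATP was 10 uM final, pH 7.6. Ser73 phosphorylation was quantified by AlphaScreen (680 nm excitation).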

[7] = biological target: Cytochrome P450 1A2 (Homo sapiens) (UniProt P05177); assay: p450-cyp1a2 (AID 410; calls by dose curve; note: potency is the fitted concentration of half-maximal effect;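 for activity change, negative = inhibition: -100% = full effect of reference inhibitor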); conditions: recombinant CYP1A2, luciferin-ME demethylation, luminescence; series mostly up to 57 µM
Method in brief: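 20nM CYP1A2, 100uM Luciferin-ME (=Km), 100mM KPO4; cpd 10 min RT; +NADPH regen, 60 min RT; stop/detect 20 min; luminescence. Normalized to furafylline 57 uM = full inhibition.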

[8] = Cell Viability - Jurkat (AID 426;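 active = dose-dependent loss of cell ATP signal giving a full or clear fitted curve, ranked by lower potency value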; note: potency is the fitted concentration of half-maximal effect); conditions: qHTS
Method in brief: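 Luminescent ATP read-out (CellTiter-Glo, 20 min at room temperature) after 40 hr compound exposure at 37 °C of Jurkat E6-1 cells, 5000/well. Decreased ATP taken as cytotoxicity; AC50 from standard Hill equation.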

[9] = Cell Viability - Hek293 (AID 427;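 active = compounds whose dose-response curve shows a full or clear partial loss of cell viability, called from curve shape rather than a numeric limit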;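 note: potency is the fitted concentration of half-maximal effect; cells exposed to compound for 40 hours at 37 °C before reading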); conditions: qHTS
Method in brief: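 HEK293 cells in complete medium were exposed to compound for 40 hr at 37 °C, then cellular ATP was read by CellTiter-Glo luminescence. Data were normalized to DMSO (basal) and 100 uM tamoxifen (100% inhibition), and AC50 came from Hill fits.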

[10] = Cell Viability - HepG2 (AID 433; calls by dose curve;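 note: potency is the fitted concentration of half-maximal effect; potency for ATP loss meaning cytotoxicity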); conditions: qHTS
Method in brief: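 HepG2 cells, 1500 per well, treated 40 hr at 37 °C in complete medium; viability from intracellular ATP by CellTiter-Glo luminescence. Normalized to DMSO and 100 uM tamoxifen; AC50 from Hill fit of qHTS concentration-response.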

[11] = Cell Viability - MRC5 (AID 434; calls by dose curve;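 note: potency is the fitted concentration of half-maximal effect; potency reflects cytotoxicity seen as loss of intracellular ATP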); conditions: MRC5 lung fibroblast viability, qHTS
Method in brief: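 Decrease in intracellular ATP, quantified by luciferase light output, reflects compound toxicity toward MRC5 cells exposed for 40 hr in complete culture medium. Concentration-response curves, scaled between DMSO and 100 uM tamoxifen, gave AC50 values.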

[12] = Cell Viability - SK-N-SH (AID 435; calls by dose curve; note: potency is the fitted concentration of half-maximal effect); conditions: SK-N-SH neuroblastoma cell viability qHTS
Method in brief: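 SK-N-SH neuroblastoma cells (1500/well) treated 40 h at 37 °C in complete medium; viability read as cellular ATP by CellTiter-Glo luminescence. Normalized to DMSO and 100 uM tamoxifen; AC50 from Hill fits of qHTS concentration-response.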

[13] = Cell Viability - H-4-II-E (AID 543; active = well fitted cell-killing curve with a large enough effect; note: potency is the fitted concentration of half-maximal effect; nearly all actives have a fitted effect of over 35% in size); conditions: H-4-II-E rat hepatoma viability; series mostly up to 92.2 µM
Method in brief: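 qHTS, rat hepatoma H-4-II-E, 1500 cells/well; 40 hr compound exposure, 37 °C; CellTiter-Glo ATP luminescence after 20 min RT; AC50 by standard Hill fit.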

[14] = Cell Viability - SH-SY5Y (AID 544; active = well fitted cell-killing curve with a large enough effect; note: potency is the fitted concentration of half-maximal effect; nearly all actives have a fitted effect of over 55% in size); conditions: SH-SY5Y neuroblastoma cell viability; viability change, negative = cytotoxic: at 92.2 µM (top of the series)
Method in brief: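 SH-SY5Y, 1500 cells/well, 5 hr pre-incubation 37 °C; cpd 40 hr 37 °C; CellTiter-Glo 20 min RT; luminescence (ATP) read. qHTS concentration-response, Hill fit → AC50. Tamoxifen, doxorubicin as positive controls.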

Cytochrome P450 1A2 (Homo sapiens), sequence (P05177 whole entry, looked up): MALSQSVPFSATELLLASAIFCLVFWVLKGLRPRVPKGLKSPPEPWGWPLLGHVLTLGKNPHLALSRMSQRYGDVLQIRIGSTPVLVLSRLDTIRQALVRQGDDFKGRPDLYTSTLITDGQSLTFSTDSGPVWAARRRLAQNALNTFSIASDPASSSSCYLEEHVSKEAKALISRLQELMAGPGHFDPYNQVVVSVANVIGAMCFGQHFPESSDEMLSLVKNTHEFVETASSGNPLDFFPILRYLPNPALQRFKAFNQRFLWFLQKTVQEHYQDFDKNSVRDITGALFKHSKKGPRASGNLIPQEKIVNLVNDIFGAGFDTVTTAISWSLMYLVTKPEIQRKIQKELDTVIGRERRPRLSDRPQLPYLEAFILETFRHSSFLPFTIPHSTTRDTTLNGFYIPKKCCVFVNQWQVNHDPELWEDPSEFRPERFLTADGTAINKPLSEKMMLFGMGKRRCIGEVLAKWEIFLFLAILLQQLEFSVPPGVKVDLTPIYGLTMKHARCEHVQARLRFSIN
Glucocorticoid receptor (Homo sapiens), sequence (P04150 whole entry, looked up, the tested form may be a part): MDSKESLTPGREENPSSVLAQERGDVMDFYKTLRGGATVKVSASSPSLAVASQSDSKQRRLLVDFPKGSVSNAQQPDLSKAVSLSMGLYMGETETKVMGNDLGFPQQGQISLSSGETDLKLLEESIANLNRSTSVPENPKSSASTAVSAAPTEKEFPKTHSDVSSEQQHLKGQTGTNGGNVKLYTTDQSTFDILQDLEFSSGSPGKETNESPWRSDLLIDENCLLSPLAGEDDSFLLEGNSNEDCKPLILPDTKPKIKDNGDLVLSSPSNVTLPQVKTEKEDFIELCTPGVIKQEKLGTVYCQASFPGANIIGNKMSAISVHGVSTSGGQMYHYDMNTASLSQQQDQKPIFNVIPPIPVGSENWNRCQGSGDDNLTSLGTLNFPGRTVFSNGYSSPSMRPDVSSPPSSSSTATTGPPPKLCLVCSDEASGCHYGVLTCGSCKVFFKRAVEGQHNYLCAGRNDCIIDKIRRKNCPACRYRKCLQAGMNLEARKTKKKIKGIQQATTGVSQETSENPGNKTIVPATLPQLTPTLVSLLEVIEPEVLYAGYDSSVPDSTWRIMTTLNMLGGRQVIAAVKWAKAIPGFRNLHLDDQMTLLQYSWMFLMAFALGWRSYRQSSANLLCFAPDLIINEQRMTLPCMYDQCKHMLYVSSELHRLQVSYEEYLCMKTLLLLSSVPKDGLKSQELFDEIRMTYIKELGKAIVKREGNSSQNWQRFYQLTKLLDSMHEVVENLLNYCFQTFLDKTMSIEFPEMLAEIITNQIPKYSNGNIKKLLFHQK

OC[C@H]1O[C@@H](n2cnc3c(Nc4ccccc4)ncnc32)[C@H](O)[C@@H]1O
inactive: activity change, negative = inhibition ([1]; at 17.2 µM (top of the series)) 0.891% | activity change, negative = inhibition [2] 4.47% [at 17.2 µM] | activity, negative = inhibition ([3]; at 17.2 µM (top of the series)) 17.7% | Potency [4] > 20.6 µM

O=C(O)Cc1ccc(-c2ccccc2)cc1
inactive: activity change, negative = inhibition ([1]; at 17.2 µM (top of the series)) 3.75% and 6.11% | activity change, negative = inhibition [2] -2.29% [at 17.2 µM] and -12.1% [at 17.2 µM] | activity, negative = inhibition ([3]; at 17.2 µM (top of the series)) -10.3% and 7.71% | Potency [4] > 20.6 µM | Potency [5] > 20.6 µM | Potency [6]

Nc1ccc(C(=O)O)c(O)c1
inactive: activity change, negative = inhibition ([1]; at 17.2 µM (top of the series)) 2.89% and -3.6% | activity change, negative = inhibition [2] 10.1% [at 17.2 µM] and -5.83% [at 17.2 µM] | activity, negative = inhibition ([3]; at 17.2 µM (top of the series)) 7.35% and -0.89% | Potency [4] > 20.6 µM

COC(=O)c1c(C)[nH]c(C)c1C(=O)c1ccccc1Cc1ccccc1
active: Potency [7] 1.26 µM and 251 nM
inactive: activity change, negative = inhibition ([1]; at 38 µM (top of the series)) -27.5% | activity change, negative = inhibition [2] 4.44% | activity, negative = inhibition ([3]; at 38 µM (top of the series)) -23% | Potency [4] > 46 µM | Potency [5] > 46 µM | Potency [6]

O=S(=O)(c1cccc2c(I)cccc12)N1CCCNCC1
active: Potency [7] 10 µM
inactive: activity change, negative = inhibition ([1]; at 38 µM (top of the series)) 5.61% | activity change, negative = inhibition [2] -18.6% | Potency [4] > 46 µM | Potency [5] > 46 µM | Potency [6]

Cc1c(Nc2ncccc2C(=O)O)cccc1C(F)(F)F
inactive: activity change, negative = inhibition ([1]; at 17.2 µM (top of the series)) -17.9% | activity change, negative = inhibition [2] -13.1% [at 17.2 µM] | activity, negative = inhibition ([3]; at 17.2 µM (top of the series)) -19.6% | Potency [6]
active: Potency [7] 12.6 µM

CN=c1nc(-c2ccccc2)n(-c2ccccc2)s1
active: Potency [7] 5.01 µM
inactive: activity change, negative = inhibition ([1]; at 38 µM (top of the series)) 20.8% | activity, negative = inhibition ([3]; at 38 µM (top of the series)) 8.46% | Potency [4] > 46 µM | Potency [5] > 46 µM | Potency [6]

COc1cc(/C=C/C(=O)CC(=O)/C=C/c2ccc(O)c(OC)c2)ccc1O
inactive: activity change, negative = inhibition ([1]; at 17.2 µM (top of the series)) 22.5% | Potency [10] > 92 µM | activity, negative = inhibition ([3]; at 17.2 µM (top of the series)) -22.7% | Potency [4] > 20.6 µM | Potency [6]
active: Potency [8] 28.2 µM | Potency [9] 42.7 µM | Potency [11] 45.2 µM | Potency [12] 22.9 µM | Potency [13] 31.6 µM | Potency [14] 31.6 µM

C=C[C@H]1CN2CC[C@@H]1C[C@@H]2[C@@H](O)c1ccnc2ccc(OC)cc12
inactive: activity change, negative = inhibition ([1]; at 38 µM (top of the series)) 0.0731% and 9.28% | Potency [7] | activity change, negative = inhibition [2] -6.92% and -0.71% | activity, negative = inhibition ([3]; at 38 µM (top of the series)) -15% and 18.5% | Potency [6]

CN1CCc2ccccc2Cc2[nH]c3ccccc3c2CC1
inactive: activity change, negative = inhibition ([1]; at 38 µM (top of the series)) 8.89% | activity change, negative = inhibition [2] -7.31% | activity, negative = inhibition ([3]; at 38 µM (top of the series)) -13.2% | Potency [4] > 46 µM | Potency [5] > 46 µM | Potency [6]

Fc1ccc(C(OCCCc2cnc[nH]2)c2ccc(F)cc2)cc1
active: Potency [7] 0.1 µM
inactive: activity change, negative = inhibition ([1]; at 38 µM (top of the series)) 26.5% | activity, negative = inhibition ([3]; at 38 µM (top of the series)) 27.8% | Potency [4] > 46 µM | Potency [5] > 46 µM | Potency [6]

Cn1c(=O)c2[nH]c(-c3ccccc3)nc2n(C)c1=O
active: Potency [7] 2 µM
inactive: activity change, negative = inhibition ([1]; at 38 µM (top of the series)) 14.7% | activity change, negative = inhibition [2] 3.48% | activity, negative = inhibition ([3]; at 38 µM (top of the series)) -0.0891% | Potency [4] > 46 µM | Potency [5] > 46 µM | Potency [6]

CCCN(CC1CC1)c1nc(C)nc(Nc2c(Cl)cc(Cl)cc2Cl)c1Cl
inactive: activity change, negative = inhibition ([1]; at 38 µM (top of the series)) 18.7% | Potency [7] | activity, negative = inhibition ([3]; at 38 µM (top of the series)) -12.8% | Potency [4] > 46 µM | Potency [5] > 46 µM

O=c1[nH]c2cc(Cl)c(Cl)cc2[nH]c1=O
inactive: activity change, negative = inhibition ([1]; at 38 µM (top of the series)) -8.09% | activity change, negative = inhibition [2] 4.68% | activity, negative = inhibition ([3]; at 38 µM (top of the series)) -0.584% | Potency [4] > 46 µM | Potency [5] > 46 µM

Cc1ccc(O)c(N=Nc2ccccc2)n1
active: Potency [7] 794 nM and 158 nM
inactive: activity change, negative = inhibition ([1]; at 38 µM (top of the series)) 17.2% | activity change, negative = inhibition [2] -10.8% | activity, negative = inhibition ([3]; at 38 µM (top of the series)) -4.23% | Potency [4] > 46 µM | Potency [5] > 46 µM | Potency [6]

N#C/C(=C\c1ccc(O)c(O)c1)C(=O)NCCCc1ccccc1
inactive: activity change, negative = inhibition ([1]; at 17.2 µM (top of the series)) -12.8% | activity, negative = inhibition ([3]; at 17.2 µM (top of the series)) -22.9% | activity, negative = inhibition ([3]; at 38 µM (top of the series)) -10.2% | Potency [4] > 46 µM and > 20.6 µM | Potency [5] > 46 µM
active: Potency [7] 12.6 µM | Potency [6] 10 µM

Cc1c(N)c(=O)n(-c2ccccc2)n1C
inactive: activity change, negative = inhibition ([1]; at 17.2 µM (top of the series)) 7.65% | activity change, negative = inhibition [2] -9.93% [at 17.2 µM] | activity, negative = inhibition ([3]; at 17.2 µM (top of the series)) 3.23% | Potency [4] > 20.6 µM | Potency [5] > 20.6 µM | Potency [6]

CCCCN1CCC(n2c(=O)[nH]c3ccccc32)CC1
inactive: activity change, negative = inhibition ([1]; at 38 µM (top of the series)) -4.94% | Potency [7] | activity change, negative = inhibition [2] 4.7% | Potency [4] > 46 µM | Potency [5] > 46 µM

CC1(C)CCC=[N+]1[O-]
inactive: activity change, negative = inhibition ([1]; at 38 µM (top of the series)) -4.03% | Potency [7] | activity change, negative = inhibition [2] -6.56% | activity, negative = inhibition ([3]; at 38 µM (top of the series)) 4.29% | Potency [4] > 46 µM | Potency [5] > 46 µM | Potency [6]

COc1ccccc1CNCCCCCCNCCCCCCCCNCCCCCCNCc1ccccc1OC
inactive: activity change, negative = inhibition ([1]; at 38 µM (top of the series)) -8.92% | Potency [7] | Potency [4] > 46 µM | Potency [5] > 46 µM | Potency [6]

COc1ccc(/C=C/C(=O)Nc2ccccc2C(=O)O)cc1OC
inactive: activity change, negative = inhibition ([1]; at 17.2 µM (top of the series)) -28.6% | activity change, negative = inhibition [2] 22.7% [at 17.2 µM] | activity, negative = inhibition ([3]; at 17.2 µM (top of the series)) -24.7% | Potency [4] > 20.6 µM

NC(N)=NC(=O)c1nc(Cl)c(N2CCCCCC2)nc1N
active: Potency [7] 1 µM
inactive: activity change, negative = inhibition ([1]; at 38 µM (top of the series)) 21.5% | activity, negative = inhibition ([3]; at 38 µM (top of the series)) 1% | Potency [4] > 46 µM | Potency [5] > 46 µM | Potency [6]
